Results reported in PubChem BioAssay AID1159580 (chemical genetic matrix, 2015).
Values joined by “and” are separate entries in the source; they are usually repeats but may differ in a detail not shown here. Equal values may be shown once. Out of some 5,500 compounds screened, about 2,000 (36%) were called active. Not shown: some 18% with an inconclusive outcome. Rule as the data show it: active = normalized growth mostly below about 0.91 (no sharp cut-off); inconclusive = no clear call, values can overlap the other calls; inactive = mostly above about 0.92. The list shows a part of the results.

Assay: chemical genetic growth profiling, strain panel (AID 1159580);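 also: tested at 20 µM; growth read once vehicle control cultures reached saturation at 30 °C; 1 = growth at the plate median or of vehicle wells; lower values mean less growth of the strain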
Details: S. cerevisiae deletion strains, growth OD

Measured: normalized growth

CC(C)N1C(=O)c2ccccc2NS1(=O)=O
inactive: locus YAL013W, strain DEP1, hits give low values 1 | locus YAL021C, strain ccr4, hits give low values 0.947 | locus YAL026C, strain drs2, hits give low values 0.976 | locus YAL030W, strain snc1, hits give low values 0.963 | locus YBL061C, strain skt5, hits give low values 0.973 | locus YBR009C, strain hhf1, hits give low values 0.961 | locus YBR021W, strain FUR4, hits give low values 0.966 | locus YBR023C, strain chs3, hits give low values 0.983 | locus YBR171W, strain sec66, hits give low values 0.968 | locus YBR229C, strain ROT2, hits give low values 1 | locus YBR231C, strain swc5, hits give low values 0.994 | locus YBR279W, strain paf1, hits give low values 0.977 | locus YCL011C, strain gbp2, hits give low values 0.962 | locus YCL016C, strain dcc1, hits give low values 0.969 | locus YCL029C, strain bik1, hits give low values 0.999 | locus YCL069W, strain vba3, hits give low values 0.969 | locus YCR088W, strain abp1, hits give low values 0.978 | locus YDL005C, strain med2, hits give low values 0.973 | locus YDL035C, strain GPR1, hits give low values 1.01 | locus YDL040C, strain nat1, hits give low values 0.972 | locus YDL074C, strain BRE1, hits give low values 1.02 | locus YDL101C, strain DUN1, hits give low values 1.01 | locus YDL134C, strain PPH21, hits give low values 0.998 | locus YDL185W, strain tfp1, hits give low values 1 | locus YDL192W, strain arf1, hits give low values 1.01 | locus YDR001C, strain nth1, hits give low values 0.955 | locus YDR069C, strain doa4, hits give low values 0.995 | locus YDR101C, strain arx1, hits give low values 0.999 | locus YDR137W, strain rgp1, hits give low values 0.971 | locus YDR150W, strain NUM1, hits give low values 0.996 | locus YDR159W, strain sac3, hits give low values 1.02 | locus YDR162C, strain NBP2, hits give low values 1.02 | locus YDR195W, strain ref2 0.935 | locus YDR297W, strain sur2, hits give low values 0.988 | locus YDR318W, strain mcm21, hits give low values 1.01 | locus YDR334W, strain swr1, hits give low values 0.957 | locus YDR335W, strain msn5, hits give low values 0.978 | locus YDR388W, hits give low values 0.998 | locus YDR392W, strain spt3, hits give low values 1.02 | locus YDR502C, strain sam2, hits give low values 1.01 | locus YEL003W, strain gim4, hits give low values 0.973 | locus YEL037C, strain rad23, hits give low values 0.976 | locus YEL061C, strain CIN8 (second series), hits give low values 0.966 | locus YEL061C, strain CIN8, hits give low values 0.992 | locus YER015W, strain faa2, hits give low values 0.966 | locus YER016W, strain bim1, hits give low values 0.965 | locus YER110C, hits give low values 1 | locus YER111C, strain swi4, hits give low values 0.979 | locus YER155C, strain BEM2 (second series), hits give low values 1 | locus YER155C, strain BEM2, hits give low values 0.994 | locus YER167W, strain BCK2, hits give low values 1 | locus YFR010W, strain ubp6, hits give low values 0.96 | locus YGL078C, strain dbp3, hits give low values 0.993 | locus YGL086W, strain mad1, hits give low values 0.996 | locus YGL167C, strain pmr1, hits give low values 0.958 | locus YGL173C, strain kem1, hits give low values 0.979 | locus YGL227W, strain vid30, hits give low values 0.989 | locus YGL240W, strain doc1, hits give low values 1 | locus YGL248W, strain PDE1, hits give low values 1.01 | locus YGL253W, strain hxk2, hits give low values 0.984 | locus YGR078C, strain PAC10, hits give low values 0.995 | locus YGR135W, strain pre9, hits give low values 1.01 | locus YGR229C, strain SMI1, hits give low values 1.02 | locus YGR252W, strain gcn5, hits give low values 1.01 | locus YHR013C, strain ard1, hits give low values 0.95 | locus YHR027C, strain rpn1, hits give low values 0.968 | locus YHR030C, strain SLT2, hits give low values 0.972 and 0.994 | locus YHR079C, strain IRE1 (second series), hits give low values 1 | locus YHR079C, strain IRE1, hits give low values 0.982 | locus YHR094C, strain hxt1, hits give low values 0.996 | locus YHR129C, strain ARP1, hits give low values 0.996 | locus YHR142W, strain chs7, hits give low values 0.962 | locus YHR200W, strain rpn10, hits give low values 0.995 | locus YIL066C, strain RNR3, hits give low values 1.03 | locus YIL073C, strain SPO22, hits give low values 1.07 | locus YIL125W, strain kgd1, hits give low values 1.01 | locus YIR030C, strain dcg1, hits give low values 0.997 | locus YJL092W, strain hpr5, hits give low values 0.971 | locus YJL095W, strain BCK1 (second series), hits give low values 0.969 | locus YJL095W, strain BCK1, hits give low values 1.01 and 0.986 | locus YJL115W, strain asf1, hits give low values 0.956 | locus YJL129C, strain trk1, hits give low values 0.961 | locus YJL134W, strain LCB3, hits give low values 1 | locus YJL154C, strain vps35, hits give low values 0.963 | locus YJL164C, strain tpk1, hits give low values 0.988 | locus YJL166W, strain qcr8, hits give low values 0.987 | locus YJL168C, strain set2, hits give low values 1 | locus YJL187C, strain SWE1 (second series), hits give low values 0.997 | locus YJR043C, strain POL32, hits give low values 1 | locus YJR066W, strain TOR1, hits give low values 0.962 | locus YJR075W, strain HOC1, hits give low values 1.02
